# Assay results published in ChEMBL document CHEMBL3988442, “University of Dundee, Small-Polar-MMV Screening Library” (2021).
# Potency and affinity values are given separately.
# Target: Protein translocase subunit SecA (Escherichia coli (strain K12)) (UniProt P10408)
# Experiment: Assay to Identify E. coli SecA ATPase Inhibitors
# Type: functional
# Set-up: scale not given: direction of the effect not stated beside the values
# Details: 30 µM
# Sequence of Protein translocase subunit SecA (Escherichia coli (strain K12)) (P10408 whole entry): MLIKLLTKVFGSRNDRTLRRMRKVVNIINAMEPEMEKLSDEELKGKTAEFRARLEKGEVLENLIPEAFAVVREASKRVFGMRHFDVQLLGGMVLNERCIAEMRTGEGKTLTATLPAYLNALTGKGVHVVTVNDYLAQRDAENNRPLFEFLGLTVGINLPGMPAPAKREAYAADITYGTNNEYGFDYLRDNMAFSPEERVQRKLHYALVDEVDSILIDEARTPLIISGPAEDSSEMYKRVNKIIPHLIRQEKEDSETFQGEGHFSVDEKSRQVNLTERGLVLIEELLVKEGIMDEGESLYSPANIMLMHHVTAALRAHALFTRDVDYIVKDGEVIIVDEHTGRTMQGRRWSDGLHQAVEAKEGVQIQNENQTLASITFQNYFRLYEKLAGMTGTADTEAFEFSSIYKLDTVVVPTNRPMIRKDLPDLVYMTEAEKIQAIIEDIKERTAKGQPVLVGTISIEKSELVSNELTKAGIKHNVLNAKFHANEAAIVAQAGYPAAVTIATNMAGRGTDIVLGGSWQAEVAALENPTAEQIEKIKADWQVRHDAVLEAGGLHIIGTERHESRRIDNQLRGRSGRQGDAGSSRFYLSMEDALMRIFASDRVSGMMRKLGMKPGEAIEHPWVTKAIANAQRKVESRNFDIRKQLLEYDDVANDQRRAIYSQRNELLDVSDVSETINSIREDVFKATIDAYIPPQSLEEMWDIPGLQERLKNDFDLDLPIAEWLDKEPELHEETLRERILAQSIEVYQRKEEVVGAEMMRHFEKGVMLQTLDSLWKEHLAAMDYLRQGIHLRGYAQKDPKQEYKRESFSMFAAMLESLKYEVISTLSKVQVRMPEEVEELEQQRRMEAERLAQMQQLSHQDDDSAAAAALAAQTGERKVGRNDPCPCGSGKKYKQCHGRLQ
row,Compound,Percent Effect [%]
1,Cn1cc(CC2CCN(C(=O)NCc3cn4ccsc4n3)C2)cn1 (centres undefined),-6.21
2,COc1cc(C(=O)N(CCC#N)Cc2ccccn2)cc(OC)c1C,-4.24
3,CN(Cc1cccnc1)C1CC2(CCN(c3ccccn3)CC2)C1,-2.7
4,Cc1cc(NC(=O)N2CCN(c3nc(C)c(C)s3)CC2)no1,-4.08
5,CN(C)CCCNC(=O)c1cc(Br)c2c(c1)OCCO2,-3.75
6,O=C(Cn1nc2c(cc1=O)CCCC2)N[C@@H](C(=O)O)c1ccccc1,-1.59
7,Cc1cnn(CC2CN(c3cnc4ccccc4n3)CCO2)c1 (centres undefined),-8.32
8,CNC(=O)[C@H]1C[C@@H]2CN(C(=O)c3cscn3)C[C@@H]2N1S(C)(=O)=O,-2.22
9,Cn1cc(CN2C[C@@H]3COC[C@]3(C(=O)NCc3ccccn3)C2)cn1,-3.43
10,CCn1c(Nc2ccccc2OC)nc2c(C)nn(C)c2c1=O,-1.82
11,Cc1ccc(CNCc2nnc3n2CC(C(F)(F)F)CC3)cc1 (centres undefined),-0.646
12,O=c1[nH]c2c(c(=O)n1C1CCCCC1)CCC2Nc1ccccc1 (centres undefined),-1.62
13,Cc1ccc(C)c(C(NC(=O)C2CC2)c2cccnc2)c1 (centres undefined),0.279
14,Cc1cc(N2CCN(CC(=O)N(C)C)CC2)nc(-c2ccncc2)n1,-6.79
15,c1cc(OCc2ccc3c(c2)OCCO3)ccc1CNC1CC1,5.92
16,CN(Cc1ccccn1)C1CC2(CCN(Cc3cccnc3)CC2)C1,-7.24
17,Cc1ccc(CNC(=O)N(Cc2ccccc2F)C2CC2)cn1,-6.51
18,O=C(NC1CCC1)[C@@H]1CCO[C@@H]2CCN(CCc3ccccc3)C[C@H]21,-2.5
19,c1ccc2sc(N3CCOC(Cn4cccn4)C3)nc2c1 (centres undefined),-6.09
